The whole screen tested about 220,000 compounds, of which about 910 (0.41%) were called active.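 Rule for the calls: active = primary inhibition above the hit cutoff, then over 50% inhibition at one or more dose response concentrations (cut at about 23% in these data, passing the limit was not always enough); inconclusive = conflicting primary data, or primary hits not chosen for dose response; inactive = low primary inhibition, or under 50% at every dose.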 The sample as a whole holds a higher share of actives than the screen did. Measured potencies and affinities stand elsewhere.

Aminopeptidase N (Plasmodium falciparum (isolate 3D7)), sequence (O96935 whole entry, looked up): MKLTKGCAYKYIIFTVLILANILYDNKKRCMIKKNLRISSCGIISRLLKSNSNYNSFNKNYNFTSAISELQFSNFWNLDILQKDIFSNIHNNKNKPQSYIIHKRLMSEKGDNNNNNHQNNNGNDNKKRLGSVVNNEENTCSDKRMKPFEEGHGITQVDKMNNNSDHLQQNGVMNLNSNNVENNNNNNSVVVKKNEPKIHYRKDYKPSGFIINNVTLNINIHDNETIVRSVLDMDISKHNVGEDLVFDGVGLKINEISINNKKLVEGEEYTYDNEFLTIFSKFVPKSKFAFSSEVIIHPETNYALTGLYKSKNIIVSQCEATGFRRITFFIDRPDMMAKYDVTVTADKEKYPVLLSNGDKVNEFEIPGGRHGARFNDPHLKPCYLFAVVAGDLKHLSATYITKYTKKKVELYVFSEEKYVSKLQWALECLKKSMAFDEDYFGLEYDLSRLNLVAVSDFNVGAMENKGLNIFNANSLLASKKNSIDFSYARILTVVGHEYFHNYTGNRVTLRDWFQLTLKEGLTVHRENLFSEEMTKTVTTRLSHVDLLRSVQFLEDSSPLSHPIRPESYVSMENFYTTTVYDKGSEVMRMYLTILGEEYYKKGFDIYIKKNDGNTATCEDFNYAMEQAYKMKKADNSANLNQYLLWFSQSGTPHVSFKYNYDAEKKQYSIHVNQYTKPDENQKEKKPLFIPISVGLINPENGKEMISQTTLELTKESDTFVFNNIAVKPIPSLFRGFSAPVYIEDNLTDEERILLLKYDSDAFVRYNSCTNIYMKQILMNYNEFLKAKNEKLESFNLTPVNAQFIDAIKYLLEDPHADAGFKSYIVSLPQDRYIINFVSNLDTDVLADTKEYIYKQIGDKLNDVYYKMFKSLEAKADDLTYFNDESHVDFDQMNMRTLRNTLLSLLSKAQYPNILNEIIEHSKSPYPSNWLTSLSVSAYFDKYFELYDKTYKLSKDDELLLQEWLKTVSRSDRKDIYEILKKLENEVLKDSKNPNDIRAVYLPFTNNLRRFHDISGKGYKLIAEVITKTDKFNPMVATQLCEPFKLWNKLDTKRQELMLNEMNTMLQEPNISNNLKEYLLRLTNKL

The assay concerns the target Aminopeptidase N (Plasmodium falciparum (isolate 3D7)) (UniProt O96935). Kind of assay: P. falciparum M1AAP inhibitors, biochemical, fluorogenic H-Leu-NHMec substrate, 1536-well (AID 1445).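 Note: plate controls were DMSO full reaction for no effect and no enzyme background for full effect.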 The note with it: recombinant M1AAP, H-Leu-NHMec fluorogenic kinetic assay; at 30 µM, hits give high values unless noted.
Regarding `Cc1nn(-c2ccc3ccccc3c2)c(=O)c2ccccc12`, the inhibition (commonly the drop in the measured response relative to a control, in per cent) was 0.56% (inactive).

Regarding `COc1ccc(-c2cc(C#N)nc(Oc3ccc(Cl)cc3)n2)cc1`, the inhibition is 6.45% (inactive).

Turning to `Cc1ccc(Nc2cc(-n3nc(C)cc3C)ncn2)cc1`, the inhibition is 26.7% (active).

As to `Cc1cc(-c2n[nH]c(=S)n2/N=C/C=C/c2ccccc2)n[nH]1`, the inhibition was 16.6% (inactive).

Consider `O=C(CNC(=O)c1ccc(F)cc1)N/N=C/c1cc(Br)ccc1OCc1ccccc1`, for which the inhibition is 0.24% (inactive).

As to `CC(NC(=O)COc1ccc(N(C)S(=O)(=O)c2ccccc2)cc1)c1ccccc1` (stereo unspecified), the inhibition is 1.27% (inactive).

On to `O=C(CCC1CCCC1)N1CCN(C(=O)COc2ccccc2)CC1`, for which the inhibition is 21.1% (inactive).

As for `Cc1ccccc1NC(=O)CN1C(=O)S/C(=C\c2ccc(-c3cccc(C(=O)O)c3C)o2)C1=O`, the inhibition is -2.06% (inactive).

As for `C/C(=N\NC(=O)CCc1ccccc1)C1C(=O)c2ccccc2C1=O`, the inhibition is 0.57% (inactive).

With `COc1cc(O)c(C(CC(=O)N2CCN(c3ccccc3)CC2)c2ccc(N(C)C)cc2)c(OC)c1` (stereo unspecified), the inhibition was 0.72% (inactive).

Take `COC(=O)c1ccc(N(C(=O)CNC(=O)c2ccco2)C(C(=O)NC2CCCC2)c2ccco2)cc1` (stereo unspecified): the inhibition is -1.68% (inactive).

Regarding `COc1ccc(C(=O)Nc2cc(=O)n(C)c(=O)n2C)cc1`, the inhibition was 4.18% (inactive).

Turning to `CC1CCCN(C(=O)CSc2nnc(-c3ccc(S(=O)(=O)N4CCOCC4)cc3)n2C)C1` (stereo unspecified), the inhibition was 0.7% (inactive).

For `COc1cccc(Cn2nnc(C(=O)NCc3ccc(F)cc3)c2N)c1`, the inhibition is -3.49% (inactive).

For `CSc1ccccc1C(=O)C1CCCN(C(=O)c2ccc(N3CCOCC3)cc2)C1` (stereo unspecified), the inhibition is 0.54% (inactive).

Turning to `CC1(C)CC(=O)C(C=NCCN2CCN(C(=O)c3ccc(Br)cc3)CC2)=C(O)C1`, the inhibition was 2.26% (inactive).

With `CS(=O)(=O)N1CCN(c2ccc(NC(=S)NC(=O)c3ccccc3[N+](=O)[O-])cc2)CC1`, the inhibition was 2.8% (inactive).

With `CCOc1ccccc1CN1CCN(Cc2[nH]c3ccccc3c2C)CC1CCO` (stereo unspecified), the inhibition is -0.18% (inactive).

Turning to `CC1CCCCN1S(=O)(=O)c1cnc(Cl)c(Br)c1` (stereo unspecified), the inhibition is -7.81% (inactive).

As to `COc1ccc(/C=C/C(=O)NC(=S)Nc2ccc(N3CCN(C(C)=O)CC3)cc2)cc1`, the inhibition is 6.43% (inactive).

Turning to `CCCCN(CCCC)CC(O)CN1C(=O)NC(C)(C)C1=O` (stereo unspecified), the inhibition was -3.19% (inactive).

As for `CC1(C)CC(CCC(=O)NC(=S)Nc2ccccc2Cl)C(=O)O1` (stereo unspecified), the inhibition is 8.14% (inactive).

Turning to `Cc1nn2c(-c3ccccn3)ccnc2c1Br`, the inhibition is 7.82% (inactive).

With `CN(C)C(=O)N1CCCC(C(=O)NCCc2ccccc2)C1` (stereo unspecified), the inhibition is 2.4% (inactive).

With `Cc1ccc(NCN2C(=O)C3CC=CCC3C2=O)cc1` (stereo unspecified), the inhibition was 2.04% (inactive).

For `Cc1noc(C)c1S(=O)(=O)N1CCCC(C(=O)N2CCN(C3CCCCC3)CC2)C1` (stereo unspecified), the inhibition is 8.08% (inactive).

For `COc1cc(/C=C(/C#N)c2ccc(F)cc2)ccc1OCc1ccc(C(=O)O)o1`, the inhibition was 27.4% (active).

As for `Cc1c(N=Cc2nc3ccccc3n2C)c(=O)n(-c2ccccc2)n1C`, the inhibition was 27.3% (active).

Consider `CSCCC(C(=O)Nc1ccc2c(c1)OCO2)N1C(=O)c2ccccc2C1=O` (stereo unspecified), for which the inhibition is 4.81% (inactive).

`COC(=O)n1c(=O)oc2ccccc21`: the inhibition was 6.55% (inactive).

`Cn1c(SCC(=O)N2CCOCC2)nnc1-c1ccc(NC(=O)c2ccccc2F)cc1`: the inhibition was 3.9% (inactive).

As for `CCC(=O)N/C(N)=N/c1nc(C)c2cc(C)c(C)cc2n1`, the inhibition was 7.6% (inactive).

In the case of `CSc1nnc(C)c(=O)n1COC(=O)COc1ccccc1`, the inhibition was 0.02% (inactive).

Take `Nc1nc(CSc2ncccn2)nc(Nc2ccccc2)n1`: the inhibition is -3.84% (inactive).

For `COc1cc2c(cc1OC)-c1cc(Nc3ccc4c(c3)OCCO4)nc(=O)n1CC2`, the inhibition is 24.9% (active).

`COc1ccc(NC(=S)NC(=O)/C=C/c2cccs2)cc1`: the inhibition was 10.7% (inactive).

Consider `O=S(=O)(Nc1ncccn1)c1ccc(NS(=O)(=O)c2cc(Cl)ccc2Cl)cc1`, for which the inhibition was 30.4% (inactive).

As to `N=C1/C(=C/c2coc3ccccc3c2=O)C(=O)N=C2SC(c3ccco3)=NN12`, the inhibition is 18.6% (inactive).

As for `C=CCN=C1S/C(=C\c2ccc(Cl)cc2)C(=O)N1CC=C`, the inhibition is 3.89% (inactive).

Regarding `O=C(O)CN1C(=O)/C(=C\c2cn(CC(=O)N3CCOCC3)c3ccccc23)SC1=S`, the inhibition is 21.1% (inactive).

Turning to `COc1cc(C=C2C(=O)c3ccccc3C2=O)ccc1O`, the inhibition is 12.8% (inactive).

`O=C(Nc1ccc(OCC(F)(F)C(F)F)cc1)c1ccncc1`: the inhibition was 3.56% (inactive).

Turning to `CCOC(=O)N1CCN(C(=O)c2cnn3ccccc23)CC1`, the inhibition is 10.3% (inactive).

On to `COC(=O)c1ccc(COc2ncnc3c(Cl)cc(Cl)cc23)o1`, for which the inhibition was 1.47% (inactive).

As for `COc1ccc([N+](=O)[O-])cc1N(CC(O)CN1CCCC1)S(=O)(=O)c1ccc(C)cc1` (stereo unspecified), the inhibition was 2.31% (inactive).

On to `COc1cccc(-n2cc(CN(C)Cc3nc(Cc4ccccc4)no3)cn2)c1`, for which the inhibition was 0.62% (inactive).

As to `N/C(=N\OC(=O)CCn1cccc(C(F)(F)F)c1=O)c1ccc(Cl)cc1`, the inhibition is -1.85% (inactive).

`Cc1nc2ccc(Cl)cc2c(-c2ccccc2F)c1CC(=O)O`: the inhibition is 16.3% (inactive).

In the case of `O=C(COc1ncnc2ccccc12)N1CCN(S(=O)(=O)c2ccccc2)CC1`, the inhibition was 28.2% (active).

For `C/C(=N/NC(=O)c1sc(NS(=O)(=O)c2ccccc2)nc1C)c1ccccc1`, the inhibition is 18.9% (inactive).

As for `CCOc1ccc(/C=C2\SC(=S)N(C)C2=O)cc1OC`, the inhibition is 9.35% (inactive).

On to `Cc1c(N2C(=O)C(=O)/C(=C(/O)c3ccccc3)C2c2ccc(F)cc2)c(=O)n(-c2ccccc2)n1C` (stereo unspecified), for which the inhibition was 5.61% (inactive).

For `COC(=O)[C@@H]1CC[C@H](C)[C@@H](c2ccc(C)cc2)N1C(=O)c1ccc(/C=N/OC[C@@H](O)[C@H]2O[C@@H]3OC(C)(C)O[C@@H]3[C@H]2O)cc1`, the inhibition was 7.48% (inactive).

`CCn1c(CNC(=O)c2cccs2)nnc1SCC(=O)Nc1ccc(Cl)cc1`: the inhibition is 4.83% (inactive).

Take `COc1ccccc1N1CCN(c2ncnc3nc[nH]c23)CC1`: the inhibition is 3.64% (inactive).

With `Cn1cccc1/C=C1\SC(=S)N(NC(=O)c2ccccc2Cl)C1=O`, the inhibition is 17.9% (inactive).

In the case of `Cc1nn(-c2ccccc2)c(C)c1N`, the inhibition is -5.19% (inactive).

For the compound `CCCOc1ccc(C2c3c(oc4ccccc4c3=O)C(=O)N2CCCN2CCOCC2)cc1` (stereo unspecified), the inhibition was 4.5% (inactive).

Turning to `CCCS(=O)(=O)N1CCCC(C(=O)c2cccc(Cl)c2)C1` (stereo unspecified), the inhibition is 2.05% (inactive).

As for `CC(C)(C)NC(=O)CSc1nnc(SCC(=O)NC(C)(C)C)s1`, the inhibition was 1.09% (inactive).

Take `Cc1nc(/C(=N/O)C(N)=O)cs1`: the inhibition was 3.08% (inactive).

Take `COCCCNCCOCCOc1c(OC)cccc1OC`: the inhibition was -5.39% (inactive).

As for `Cc1ccc(NC(=O)c2cc(C(C)(C)C)nn2Cc2ccccc2)cc1`, the inhibition was 5.05% (inactive).

In the case of `CC(Oc1cc(F)ccc1[N+](=O)[O-])C(=O)N(C)CC(=O)Nc1ccccc1C(F)(F)F` (stereo unspecified), the inhibition is 7.16% (inactive).

In the case of `CCc1[nH]c(=O)c(C#N)c2c1CSC(C)(C)C2`, the inhibition is 10.3% (inactive).

As for `O=C1c2ccccc2C(=O)N1Cc1nc2ccccc2o1`, the inhibition is 13% (inactive).

For `O=C(NCc1ccncc1)C1CCN(S(=O)(=O)Cc2ccccc2)CC1`, the inhibition is 22.4% (inactive).

As for `CCCC(=O)OCC(=O)Nc1ccc2c(c1)OCO2`, the inhibition is -0.89% (inactive).

On to `COc1cccc(N2C(=O)CC(N3CCN(CCN=CC4=C(O)CC(C)(C)CC4=O)CC3)C2=O)c1` (stereo unspecified), for which the inhibition is 5.88% (inactive).

Take `CCc1nc(NCCN)c(C#N)c2c1CSC(C)(C)C2`: the inhibition was -0.7% (inactive).

For the compound `Cn1cnnc1SCC(=O)Nc1ccc2nc(SCc3ccccc3F)sc2c1`, the inhibition was -0.14% (inactive).

`COc1cccc(NC(=O)COc2ccccc2C(N)=O)c1`: the inhibition is -6.65% (inactive).

On to `Cc1ccc(S(=O)(=O)NC2=NCN(CCN3CCOCC3)CN2)cc1`, for which the inhibition was 2.01% (inactive).

On to `CSc1cccc(NCc2ccc([N+](=O)[O-])cc2)c1`, for which the inhibition is 7.42% (inactive).

`CCC(C)c1ccc2oc(-c3ccc(NC(=O)Cn4cnc5c(=O)n(C)c(=O)n(C)c54)cc3)nc2c1` (stereo unspecified): the inhibition is 17.4% (inactive).

As to `Cc1cccc(OCC(=O)Nc2cc(S(=O)(=O)N3CCCCC3)ccc2N2CCN(C)CC2)c1`, the inhibition is 5.64% (inactive).

Regarding `COCc1cc(C)nc(OCC(=O)N/N=C\c2cc(C)n(-c3cccc(C(F)(F)F)c3)c2C)c1C#N`, the inhibition was 6.82% (inactive).

For the compound `CCCCC1NC(C(=O)O)CS1` (stereo unspecified), the inhibition is -4.57% (inactive).

`CCCCc1nc(NCCNC(=O)c2ccccc2)c(C#N)c2c1CSC(C)(C)C2`: the inhibition was 24.4% (active).

In the case of `Cc1ccc(CSCC(=O)N/N=C/c2sccc2C)cc1`, the inhibition was -0.66% (inactive).

On to `C/C(=N\NC(=O)c1ccc(Br)cc1)C1C(=O)c2ccccc2C1=O`, for which the inhibition is 39.9% (inactive).

In the case of `COc1cccc(NC(=O)CSc2nc3n[nH]c(C)c3c(=N)n2-c2cccc(OC)c2)c1`, the inhibition was 1.29% (inactive).

For `CCOc1cc(C=C2C(=O)c3ccccc3C2=O)ccc1OCC(=O)Nc1ccc(C)cc1`, the inhibition was 2.91% (inactive).

With `CCOC(=O)N1CCN(S(=O)(=O)c2ccc(C(=O)Nc3sc4c(c3C#N)CCC4)cc2)CC1`, the inhibition was 4.62% (inactive).

With `NNC(=O)Cn1nc2n(c1=O)-c1ccccc1SC2`, the inhibition is -0.09% (inactive).

As to `Cc1ccc(NC(=O)Nc2cccs2)cc1`, the inhibition is 9.98% (inactive).

With `Cc1cc(OCc2nn[nH]n2)c2c(C)c(CC(=O)O)c(=O)oc2c1`, the inhibition is 0.25% (inactive).

In the case of `Cc1ccc(NC(=O)CN2C(=O)S/C(=C\c3ccc(-c4cccc(C(=O)O)c4C)o3)C2=O)cc1`, the inhibition was 0.51% (inactive).

Take `COc1ccc(Cl)cc1C(=O)NNC(=O)c1nc2nc(C)cc(C)n2n1`: the inhibition is 0.99% (inactive).

As for `Cc1[nH]n(-c2cccc(Cl)c2)c(=O)c1-c1ccccc1`, the inhibition is 13.4% (inactive).

As for `COc1ccc2cc3cc(C(=O)NCCCN4CCOCC4)oc3nc2c1`, the inhibition is 18.2% (inactive).

For the compound `O=c1c2ccccc2nc(COc2ccccc2)n1/N=C/c1ccc(O)c(O)c1`, the inhibition was 14.6% (inactive).

Consider `COc1ccc(C2c3c(-c4ccccc4)n[nH]c3C(=O)N2c2ccc(C(=O)O)cc2)cc1` (stereo unspecified), for which the inhibition was 5.67% (inactive).

As for `O=C(CN1CCCN(S(=O)(=O)c2ccc(F)cc2)CC1)Nc1ccccc1Br`, the inhibition is 7.31% (inactive).

As to `O=C(NNC(=O)c1ccc2ccccc2c1O)c1ccccc1Cl`, the inhibition was 25.2% (active).

As for `COc1cccc(OC)c1C(=O)Nn1c(C2CCC2)nc2ccccc2c1=O`, the inhibition was 1.68% (inactive).

These data come from PubChem BioAssay AID1445 (SRMLSC, 2008).
